Measurements from PubChem BioAssay (NCI).
This is part of a sample that, as a whole, favours compounds with a hit. Of some 83,000 tested, about 20% had one in any assay.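 Method: cells in 96-well plates; compound added at one concentration; 48 h incubation; percent growth measured; values under 10 scored active.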 Calls of active or inactive are those of the source.

How the values were obtained:
Experiment in all cases: NCI-60 one-dose screen, 48 h (100 = growth as untreated, 0 = no growth, -100 = all killed)
Conditions in all cases: 10 µM unless noted
[1] = system: SR leukemia
[2] = system: RPMI-8226 leukemia
[3] = system: OVCAR-8 ovarian
[4] = system: OVCAR-5 ovarian
[5] = system: OVCAR-4 ovarian
[6] = system: SK-OV-3 ovarian
[7] = system: IGROV1 ovarian
[8] = system: OVCAR-3 ovarian
[9] = system: HS 578T breast
[10] = system: NCI/ADR-RES ovarian

Measured: growth

COc1ccc2c(c1)c(-c1nonc1-c1cn(C)c3ccc(OC)cc13)cn2C
inactive: [1] 16.5% | [2] 39.9% | [3] 52.9% | [4] 56.2% | [5] 62% | [6] 48.2% | [7] 46.5% | [8] 11.4% | [9] 34.4% | [10] 22.3%

C=CC(=O)NCCOc1cccc(Nc2cc(NCCCNC(=O)C3CCC3)c(Br)cn2)c1
active: [1] -10.1% | [2] -22.8% | [3] 4.84% | [4] 2.75% | [5] -20.6% | [6] -54.4% | [7] 2.28% | [8] -25.5% | [9] -18.4%
inactive: [10] 39.5%

Cc1ccc(-c2nc(C#N)c(S(=O)(=O)NCCO)o2)cc1
active: [1] -7.78% | [2] 1.81%
inactive: [3] 64.7% | [4] 94.5% | [5] 86.9% | [6] 95.7% | [7] 65.1% | [8] 41.3% | [9] 107% | [10] 81%

COc1ccc(/C=C/C(=O)c2cc3c(N)c(C(=O)Nc4ccccc4C)sc3nc2C)cc1
inactive: [1] 15.2% | [4] 36.6% | [5] 54% | [6] 21.2% | [7] 30.6% | [9] 10.4%
active: [2] -7.33% | [3] 6.22% | [8] 1.23% | [10] 7.7%

CCn1cc(C(=O)N/N=C/c2ccc(Br)cc2)c(=O)c2cc(F)c(N3CCNC(C)C3)c(F)c21 (stereo not given)
inactive: [3] 57.8% | [4] 94% | [5] 81.7% | [6] 109% | [7] 71.3% | [8] 52.9% | [9] 73% | [10] 83.3%
active: [1] 4.35% | [2] -14.8%

CC[C@H](CC[C@@H](C)[C@H]1CC[C@H]2[C@@H]3CC[C@@H]4CC(=O)/C(=C\c5ccncc5)C[C@]4(C)[C@H]3CC[C@]12C)C(C)C
inactive: [1] 87.5% | [2] 92.2% | [3] 100% | [4] 104% | [5] 110% | [6] 99.7% | [7] 104% | [8] 106% | [9] 98.8% | [10] 104%

COc1ccc2c(c1)c(-c1ccc(-c3cn(C)c4ccc(OC)cc34)[nH]1)cn2C
inactive: [4] 30.9% | [6] 50.9% | [7] 23.1%
active: [1] -10.7% | [2] 2.15% | [3] 7.19% | [5] -40.3% | [8] -42% | [9] -13% | [10] 3.06%

O=C(CN1C(=O)NC2NC(=O)NC21)N/N=C/c1ccc(Cl)cc1Cl (stereo not given)
inactive: [1] 109% | [2] 104% | [3] 109% | [4] 105% | [5] 103% | [6] 102% | [7] 103% | [8] 104% | [9] 103% | [10] 104%

O=C(/C=C/C12c3ccccc3C(c3ccccc31)C1C(=O)NC(=O)C12)c1ccccn1 (stereo not given)
active: [1] -8.33% | [2] -27.6% | [3] 1.98% | [6] 5.83% | [7] -12.3% | [8] -8.72%
inactive: [4] 21% | [5] 35.3% | [9] 40.1% | [10] 11.3%

CC(C(=O)O)n1c(O)c(C=Nc2cccnc2)sc1=S (stereo not given)
inactive: [1] 97.8% | [2] 83.6% | [3] 90.7% | [4] 98.9% | [5] 92.4% | [6] 98.4% | [7] 84.2% | [8] 105% | [9] 74.9% | [10] 98.7%

COc1cc(-c2cc(-c3ccc(Nc4ncnc5cc(Cl)ccc45)cc3)nc(N3CCN(C)CC3)n2)cc(OC)c1OC
inactive: [1] 42.7% | [2] 76.2% | [3] 35.1% | [4] 103% | [5] 58.9% | [6] 114% | [7] 81.3% | [8] 105% | [9] 73.2% | [10] 85.3%

O=C(Nc1ncc(Cc2ccccc2Cl)s1)c1cccs1
inactive: [1] 20.4% | [2] 73.5% | [3] 85.7% | [4] 87.9% | [5] 74.4% | [6] 81.7% | [7] 72.3% | [8] 79.2% | [9] 74.4% | [10] 53.7%

N#C/C(=C\c1ccc(Cl)cc1Cl)C(=O)Nc1ncc(Cc2ccc(Cl)c(Cl)c2)s1
inactive: [1] 59.6% | [2] 92.9% | [3] 91.6% | [4] 71.5% | [5] 82.8% | [6] 96.6% | [7] 85.6% | [8] 98.9% | [9] 94.3% | [10] 83.2%

NC(=O)c1ccc(NC(=O)c2oc3ccccc3c2-c2cnn(-c3ccccc3)c2)cc1
active: [4] -6.33% [50 µM] | [5] -30.5% [50 µM] | [8] 1.08% [50 µM] | [9] 5.15% [50 µM] | [10] -3.84% [50 µM]
inactive: [1] 15.9% [50 µM] | [2] 17.6% [50 µM] | [3] 13.4% [50 µM] | [6] 62.4% [50 µM] | [7] 10.6% [50 µM]

CCOC(=O)c1c(C)nc2c(c1N)CC(=O)N2Cc1cc(OC)c(OC)c(OC)c1
inactive: [1] 20.7% | [2] 40.9% | [3] 61.9% | [4] 93% | [5] 51.3% | [6] 57.2% | [7] 53.1% | [8] 23.5% | [9] 65.1% | [10] 17.6%

O=C(Nc1ccccc1O)c1ccccc1Nc1ccnc(C(F)(F)F)c1
inactive: [1] 76% | [2] 56.5% | [3] 100% | [4] 99.9% | [5] 95.8% | [6] 100% | [7] 79.5% | [8] 97.6% | [9] 96.4% | [10] 90.7%

O=C(CSc1nc2ccc([N+](=O)[O-])cc2[nH]1)Nc1cccc([N+](=O)[O-])c1
inactive: [1] 41.1% | [2] 11.9% | [3] 60% | [4] 82.6% | [5] 28.7% | [6] 55.8% | [7] 59.1% | [8] 38.9% | [9] 66.9% | [10] 66.9%

CCn1cc(C2=C(c3cn(C)c4ncccc34)C(=O)NC2=O)c2cccnc21
inactive: [1] 59.4% | [2] 85.2% | [3] 82.5% | [4] 102% | [5] 69.3% | [6] 41.6% | [7] 64.5% | [8] 64.7% | [9] 32% | [10] 78.2%

CC/C=C\C/C=C/C=C1/C(=O)C=C[C@@H]1C/C=C\CCCC(=O)OC
inactive: [3] 13.2% | [4] 63.8% | [5] 85.4% | [6] 110% | [7] 65.4% | [8] 11.1% | [9] 11.9% | [10] 73.5%
active: [1] 5.21% | [2] 1.81%

CCCCSCC(=O)c1ccccc1
inactive: [1] 88.3% | [2] 106% | [3] 94.2% | [4] 95.2% | [5] 100% | [6] 81.4% | [7] 99.3% | [8] 99.3% | [9] 110% | [10] 97.9%

CCN1C(=O)N(CC)C2C1NN=c1s/c(=C\c3ccccc3Br)c(=O)n12 (stereo not given)
inactive: [1] 13.6% | [2] 15.5% | [4] 28% | [5] 49.7% | [6] 38.1% | [7] 16.9% | [9] 16.1%
active: [3] 1.17% | [8] 2.96% | [10] 7.75%

C(/C=C/c1ccccc1)=Nc1ccc(CCc2ccc(N=C/C=C/c3ccccc3)cc2)cc1
inactive: [1] 47.3% | [2] 94.5% | [3] 83.5% | [4] 93.6% | [5] 101% | [6] 98.6% | [7] 85.8% | [8] 132% | [9] 108% | [10] 80.9%

CCOC(=O)c1c2c(n3ccccc13)C(=O)c1ncccc1C2=O
active: [3] 5.6% | [8] -19.8% | [10] 4.98%
inactive: [1] 18.6% | [2] 29.2% | [4] 42.2% | [5] 16.6% | [6] 22.2% | [7] 31.8% | [9] 52.6%

CS(=O)(=O)Nc1cc(-c2ccc3ncnc(Nc4ccc5c(cnn5Cc5cccnc5)c4)c3c2)cnc1Cl
inactive: [1] 21.5% | [2] 54.7% | [3] 75.6% | [4] 49% | [5] 74.6% | [6] 58.4% | [8] 19.2% | [10] 93.2%
active: [7] 3.96% | [9] -2.21%

Cn1c(=O)c2c(nc(NC3=NS(=O)(=O)c4ccccc43)n2Cc2ccccc2)n(C)c1=O
inactive: [1] 108% | [2] 103% | [3] 99.5% | [4] 99.6% | [5] 103% | [6] 97.5% | [7] 95.5% | [8] 110% | [9] 96.5% | [10] 103%

O=C(Nc1cccc(NC(=O)C2CCCCC2)c1)c1ccccn1
inactive: [1] 88.9% | [2] 105% | [3] 104% | [4] 105% | [5] 101% | [6] 102% | [7] 98.7% | [8] 104% | [9] 111% | [10] 93.8%
